Laboratory results taken from PubChem BioAssay AID602283 (Johns Hopkins Ion Channel Center, 2012).
Screen size: about 1,100 compounds; about 940 (85%) were called active.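 Rule for the calls: active = inhibition exceeding 3 SD of buffer-only control wells (cut at about 26% in these data); inactive = the rest.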 The set was probably picked from earlier hits. Not all results are given here.

assay: M3R calcium signalling without RGS4 expression – cell-based, HEK293 M3R, non-induced RGS4, Fluo-4 calcium, counter-screen for RGS4 activator project, primary screen (AID 602283); settings: HEK293 M3R non-induced RGS4, Fluo4 calcium flux; at 10 µM; active compounds read high; after carbachol challenge at its EC90;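 note: percent drop in integrated peak-minus-baseline over baseline Fluo4 ratio after carbachol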

SMILES | inhibition
C=CC12CN(C)[C@@H]3C4CO[C@H](C[C@H]41)[C@]1(C(=O)Nc4ccccc41)[C@@H]32 (some centres not stated) | 83.8% (active)
CC(C)Oc1cccc(C(=O)C2CCCN(C3CCOCC3)C2)c1 (configuration not stated) | 83.8% (active)
